# Test results from ChEMBL document CHEMBL3988442, “University of Dundee, Small-Polar-MMV Screening Library” (2021).
# For some assays here: Measured potencies and affinities stand elsewhere.
# How the values were obtained:
# Design in all cases: scale not given: direction of the effect not stated beside the values
# [1] = target: Protein translocase subunit SecA (Escherichia coli (strain K12)) (UniProt P10408); experiment: Assay to Identify E. coli SecA ATPase Inhibitors; assay type: functional; conditions: 30 µM
# [2] = target: T1, Ubiquitin-activating enzyme e1, putative (Leishmania donovani (strain BPK282A1)) (UniProt E9BSI1); experiment: Leishmania donovani Ubiquitin Activating Enzyme (LdE1); assay type: functional; conditions: 30 µM
# T1 sequence (whole entry): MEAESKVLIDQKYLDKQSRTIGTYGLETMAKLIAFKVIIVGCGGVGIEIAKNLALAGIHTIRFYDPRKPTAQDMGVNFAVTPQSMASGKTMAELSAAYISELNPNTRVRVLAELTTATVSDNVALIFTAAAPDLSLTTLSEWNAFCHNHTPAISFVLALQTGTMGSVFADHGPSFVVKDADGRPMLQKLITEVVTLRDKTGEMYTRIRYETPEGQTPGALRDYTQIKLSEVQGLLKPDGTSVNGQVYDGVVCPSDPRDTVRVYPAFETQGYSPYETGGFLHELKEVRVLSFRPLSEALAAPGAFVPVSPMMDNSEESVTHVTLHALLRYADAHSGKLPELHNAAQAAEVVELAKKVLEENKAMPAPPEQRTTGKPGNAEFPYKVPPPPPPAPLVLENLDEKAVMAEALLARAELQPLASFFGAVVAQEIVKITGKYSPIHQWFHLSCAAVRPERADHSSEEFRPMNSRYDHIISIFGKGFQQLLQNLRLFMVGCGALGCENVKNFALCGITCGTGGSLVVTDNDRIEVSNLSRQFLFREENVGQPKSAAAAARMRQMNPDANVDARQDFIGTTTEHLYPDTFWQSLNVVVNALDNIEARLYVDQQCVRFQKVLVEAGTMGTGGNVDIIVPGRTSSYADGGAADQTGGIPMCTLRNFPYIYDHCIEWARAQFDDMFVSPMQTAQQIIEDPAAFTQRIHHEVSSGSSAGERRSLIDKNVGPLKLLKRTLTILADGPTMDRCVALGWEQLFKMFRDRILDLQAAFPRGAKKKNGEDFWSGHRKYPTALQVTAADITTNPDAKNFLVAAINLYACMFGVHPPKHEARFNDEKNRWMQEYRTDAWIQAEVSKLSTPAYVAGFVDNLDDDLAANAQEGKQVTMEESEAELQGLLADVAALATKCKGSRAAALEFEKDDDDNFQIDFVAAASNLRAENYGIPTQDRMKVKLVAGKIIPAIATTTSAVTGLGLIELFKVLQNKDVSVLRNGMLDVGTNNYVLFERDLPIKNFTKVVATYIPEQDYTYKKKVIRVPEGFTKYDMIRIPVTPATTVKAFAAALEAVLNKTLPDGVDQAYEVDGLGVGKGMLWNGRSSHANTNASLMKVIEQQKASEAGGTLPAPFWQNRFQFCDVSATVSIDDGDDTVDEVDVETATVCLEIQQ
# [3] = target: AMP-activated protein kinase, AMPK (Homo sapiens) (UniProt P54646+O43741+P54619+Q9UGJ0+Q9Y478+Q13131+Q9UGI9); experiment: AMP-dependent Kinase enzyme assay. An in vitro enzyme assay that detects ADP turnover that is directly proportional to AMPK activity. This uses naive AMPK that is activated during the assay with MK-8722; assay type: functional; conditions: 30 µM
# [4] = target: Sialic acid-binding Ig-like lectin 9 (Homo sapiens) (UniProt Q9Y336); experiment: Hs-Siglec9 ALPHAscreen SOP 20170721; conditions: 10 µM
# Trypanosoma cruzi = experiment: Trypanosoma cruzi phosphomannomutase and mannose-1-phosphate guanylyltransferase assay; assay type: functional; conditions: 10 µM
# [5] = target: T2, Arginase-2, mitochondrial (Homo sapiens) (UniProt P78540); experiment: in vitro enzyme assay to detect the production of urea directly proportional to the activity of Arginase II; assay type: functional; conditions: 33.3 µM; note: in the data most compounds retested in dose-response had high values
# T2 sequence (whole entry): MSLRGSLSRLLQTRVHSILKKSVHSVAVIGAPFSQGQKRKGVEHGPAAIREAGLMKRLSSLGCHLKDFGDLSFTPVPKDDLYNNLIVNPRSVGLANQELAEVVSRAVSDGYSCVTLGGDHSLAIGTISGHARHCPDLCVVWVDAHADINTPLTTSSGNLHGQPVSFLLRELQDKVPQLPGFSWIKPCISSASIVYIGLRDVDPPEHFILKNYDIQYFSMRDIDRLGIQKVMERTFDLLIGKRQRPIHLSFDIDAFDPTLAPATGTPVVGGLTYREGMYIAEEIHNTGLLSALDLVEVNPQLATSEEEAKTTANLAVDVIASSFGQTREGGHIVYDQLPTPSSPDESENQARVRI
# [6] = target: T3, Proteasome subunit beta (Trypanosoma cruzi) (UniProt O96673); experiment: Trypanosoma cruzi proteasome chymotrypsin-like activity (TcProtChymo) assay.; note: in the data most compounds retested in dose-response had high values; assay type: functional; conditions: 9.37 µM
# T3 sequence (whole entry): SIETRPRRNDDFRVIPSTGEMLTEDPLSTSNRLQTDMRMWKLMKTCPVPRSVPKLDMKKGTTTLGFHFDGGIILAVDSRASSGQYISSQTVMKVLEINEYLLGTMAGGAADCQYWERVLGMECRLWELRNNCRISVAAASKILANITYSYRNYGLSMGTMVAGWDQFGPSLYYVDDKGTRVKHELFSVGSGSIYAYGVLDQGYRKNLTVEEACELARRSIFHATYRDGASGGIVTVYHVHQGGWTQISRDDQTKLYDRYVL
# Homo sapiens = organism: Homo sapiens; experiment: To identify inhibition of the IFN signalling (Jak-Stat) pathway via expression of an eGFP reporter gene under the control of an IFN-stimulated response element (ISRE) containing MxA promoter.; assay type: functional; conditions: 30 µM
# [7] = target: T4, Tyrosyl-tRNA synthetase, putative (Trypanosoma cruzi (strain CL Brener)) (UniProt Q4DSP6); experiment: Trypanosoma cruzi tyrosyl tRNA synthetase (TcYRS) _High Tyrosine SOP; assay type: functional; conditions: 30 µM; note: in the data most compounds retested in dose-response had high values
# T4 sequence (whole entry): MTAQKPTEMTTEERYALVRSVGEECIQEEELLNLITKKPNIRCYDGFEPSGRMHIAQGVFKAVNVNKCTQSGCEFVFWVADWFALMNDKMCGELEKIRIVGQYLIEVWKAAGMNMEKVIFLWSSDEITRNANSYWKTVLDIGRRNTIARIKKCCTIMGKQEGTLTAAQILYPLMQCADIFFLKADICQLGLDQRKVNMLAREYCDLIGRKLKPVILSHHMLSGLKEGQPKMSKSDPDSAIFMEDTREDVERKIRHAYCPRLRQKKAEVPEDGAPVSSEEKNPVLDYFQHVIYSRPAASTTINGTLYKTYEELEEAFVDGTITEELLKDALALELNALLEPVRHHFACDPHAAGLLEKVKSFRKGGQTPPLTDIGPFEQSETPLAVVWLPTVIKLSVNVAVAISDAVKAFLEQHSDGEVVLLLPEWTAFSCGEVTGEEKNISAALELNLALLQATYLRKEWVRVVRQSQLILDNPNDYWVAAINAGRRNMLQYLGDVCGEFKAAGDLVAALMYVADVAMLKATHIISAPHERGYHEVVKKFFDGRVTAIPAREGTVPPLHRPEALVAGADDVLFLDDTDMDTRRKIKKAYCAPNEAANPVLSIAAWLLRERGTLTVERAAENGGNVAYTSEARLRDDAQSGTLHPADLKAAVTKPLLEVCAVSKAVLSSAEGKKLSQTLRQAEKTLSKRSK
# [8] = target: T4, Tyrosyl-tRNA synthetase, putative (Trypanosoma cruzi (strain CL Brener)); experiment: Trypanosoma cruzi tyrosyl tRNA synthetase (TcYRS) SOP; assay type: functional; conditions: 30 µM
# [9] = target: Chromo domain-containing protein 1 (Saccharomyces cerevisiae (strain ATCC 204508 / S288c) (Baker's yeast)) (UniProt P32657); experiment: ScCHD-1 Enzyme Inhibition Assay; assay type: functional; conditions: 30 µM; note: in the data most compounds retested in dose-response had high values
# Chain of Chromo domain-containing protein 1 (Saccharomyces cerevisiae (strain ATCC 204508 / S288c) (Baker's yeast)) (P32657 whole entry, the tested form may be a part): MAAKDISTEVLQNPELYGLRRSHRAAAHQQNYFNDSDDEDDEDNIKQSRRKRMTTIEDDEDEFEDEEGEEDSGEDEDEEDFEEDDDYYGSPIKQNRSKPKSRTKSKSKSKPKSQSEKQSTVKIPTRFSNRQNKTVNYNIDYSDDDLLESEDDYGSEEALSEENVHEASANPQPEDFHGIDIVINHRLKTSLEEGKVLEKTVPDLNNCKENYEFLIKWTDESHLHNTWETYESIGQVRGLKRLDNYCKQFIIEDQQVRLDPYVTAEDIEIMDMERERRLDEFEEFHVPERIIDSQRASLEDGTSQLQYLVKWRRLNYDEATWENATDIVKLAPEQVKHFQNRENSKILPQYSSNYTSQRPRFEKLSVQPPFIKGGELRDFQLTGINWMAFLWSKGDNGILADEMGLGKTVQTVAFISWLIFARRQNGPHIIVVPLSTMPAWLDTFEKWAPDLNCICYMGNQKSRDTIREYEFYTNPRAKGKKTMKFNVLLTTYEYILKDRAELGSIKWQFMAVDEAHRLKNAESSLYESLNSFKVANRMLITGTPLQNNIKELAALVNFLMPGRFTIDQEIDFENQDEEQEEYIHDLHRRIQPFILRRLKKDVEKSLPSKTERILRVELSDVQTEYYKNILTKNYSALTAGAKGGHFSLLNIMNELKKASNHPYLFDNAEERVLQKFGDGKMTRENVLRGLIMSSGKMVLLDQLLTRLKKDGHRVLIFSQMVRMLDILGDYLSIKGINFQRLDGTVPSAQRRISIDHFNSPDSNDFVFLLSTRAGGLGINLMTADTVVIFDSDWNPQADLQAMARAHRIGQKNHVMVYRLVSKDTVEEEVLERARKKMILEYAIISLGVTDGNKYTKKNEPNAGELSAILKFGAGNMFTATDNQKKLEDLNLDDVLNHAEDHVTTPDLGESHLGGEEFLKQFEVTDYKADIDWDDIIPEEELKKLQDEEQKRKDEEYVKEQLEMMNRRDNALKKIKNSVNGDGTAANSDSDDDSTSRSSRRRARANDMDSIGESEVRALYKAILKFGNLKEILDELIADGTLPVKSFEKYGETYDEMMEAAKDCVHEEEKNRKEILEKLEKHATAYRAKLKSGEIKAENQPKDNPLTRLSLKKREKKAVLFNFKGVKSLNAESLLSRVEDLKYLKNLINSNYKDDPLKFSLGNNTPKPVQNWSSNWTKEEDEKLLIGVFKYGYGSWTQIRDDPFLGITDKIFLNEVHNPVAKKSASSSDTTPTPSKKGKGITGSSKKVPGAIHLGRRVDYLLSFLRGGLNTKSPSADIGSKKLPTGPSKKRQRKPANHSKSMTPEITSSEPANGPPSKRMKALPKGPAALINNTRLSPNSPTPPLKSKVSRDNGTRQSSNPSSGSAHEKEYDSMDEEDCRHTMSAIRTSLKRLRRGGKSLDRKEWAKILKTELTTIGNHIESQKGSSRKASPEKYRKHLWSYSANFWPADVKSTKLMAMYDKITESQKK
# Chain of Sialic acid-binding Ig-like lectin 9 (Homo sapiens) (Q9Y336 whole entry): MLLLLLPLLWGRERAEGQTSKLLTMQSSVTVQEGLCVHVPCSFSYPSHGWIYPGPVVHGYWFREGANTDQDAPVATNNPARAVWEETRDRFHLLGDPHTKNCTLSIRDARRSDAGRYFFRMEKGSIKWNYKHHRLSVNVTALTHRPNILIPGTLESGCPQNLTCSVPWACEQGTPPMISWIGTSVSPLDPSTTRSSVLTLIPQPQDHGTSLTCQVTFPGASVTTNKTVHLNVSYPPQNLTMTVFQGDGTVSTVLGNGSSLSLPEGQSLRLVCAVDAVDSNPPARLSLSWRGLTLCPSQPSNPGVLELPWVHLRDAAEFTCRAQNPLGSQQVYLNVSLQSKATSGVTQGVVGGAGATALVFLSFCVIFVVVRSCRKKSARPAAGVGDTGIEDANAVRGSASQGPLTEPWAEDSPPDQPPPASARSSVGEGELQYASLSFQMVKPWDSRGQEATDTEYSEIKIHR
# Chain of Protein translocase subunit SecA (Escherichia coli (strain K12)) (P10408 whole entry): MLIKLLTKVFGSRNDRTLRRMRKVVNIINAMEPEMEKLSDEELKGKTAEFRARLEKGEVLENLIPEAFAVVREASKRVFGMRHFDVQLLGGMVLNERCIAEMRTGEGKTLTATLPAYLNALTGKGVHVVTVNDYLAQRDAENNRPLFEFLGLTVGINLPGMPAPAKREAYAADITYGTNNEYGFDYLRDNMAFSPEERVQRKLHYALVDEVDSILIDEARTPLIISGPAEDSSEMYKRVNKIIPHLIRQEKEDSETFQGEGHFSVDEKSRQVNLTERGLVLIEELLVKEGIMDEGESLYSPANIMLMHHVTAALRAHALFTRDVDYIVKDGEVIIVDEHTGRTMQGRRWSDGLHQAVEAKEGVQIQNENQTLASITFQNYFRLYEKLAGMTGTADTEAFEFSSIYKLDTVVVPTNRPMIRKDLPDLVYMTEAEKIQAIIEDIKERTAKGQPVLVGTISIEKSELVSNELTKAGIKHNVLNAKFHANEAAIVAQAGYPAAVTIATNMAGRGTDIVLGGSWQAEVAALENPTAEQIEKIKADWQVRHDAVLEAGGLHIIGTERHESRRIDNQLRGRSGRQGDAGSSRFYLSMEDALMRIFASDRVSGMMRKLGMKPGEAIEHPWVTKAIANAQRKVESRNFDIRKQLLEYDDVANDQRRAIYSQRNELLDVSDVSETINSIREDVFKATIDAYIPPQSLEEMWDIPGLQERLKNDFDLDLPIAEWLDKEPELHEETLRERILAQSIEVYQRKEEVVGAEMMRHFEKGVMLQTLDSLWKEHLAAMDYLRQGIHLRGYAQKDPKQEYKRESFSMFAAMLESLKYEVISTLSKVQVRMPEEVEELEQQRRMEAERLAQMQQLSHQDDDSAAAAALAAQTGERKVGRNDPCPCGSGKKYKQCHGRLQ
SMILES,Percent Effect [1] [%],Percent Effect [2] [%],Percent Effect [3] [%],Percent Effect [4] [%],Percent Effect (Trypanosoma cruzi) [%],Percent Effect [5] [%],Percent Effect [6] [%],Percent Effect (Homo sapiens) [%],Percent Effect [7] [%],Percent Effect [8] [%],Percent Effect [9] [%]
Cc1noc([C@@]23CCO[C@@H]2CCN(CC2CCOCC2)C3)n1,2.95,8,7.01,4.21,-6.76,-51.4,9.91,2.92,8.33,20,-7.02
CCc1nc(CN2CCCC(N(C)Cc3cnc(C)s3)C2)no1 (configuration not stated),-0.97,-5.48,-1.7,3.08,0.979,0.455,18.8,-15.8,2.15,0,-0.829
CC(C)c1nccn1C1CCCN(C(=O)c2ccc3c(c2)OCO3)C1 (configuration not stated),1.45,-2.6,7.64,-5.54,1.27,5.26,3.96,9.94,0,-2.35,-9.35
Cc1ccccc1Oc1ncccc1CNS(C)(=O)=O,-5.18,15.6,-0.858,12.6,8.16,-8.28,1.33,0.0503,5.38,11.1,-7.62
O=C(c1ccc[nH]1)N1C[C@H]2CC[C@@H]1CN(C1Cc3ccccc3C1)C2,-0.308,8.11,-3.81,12.3,3.62,23.1,10.7,-4.7,6.45,18.5,-2.58
Cc1ccc(CNC(=O)Nc2nnc(C)s2)cn1,-1.62,23.7,1.54,-3.95,1.03,2.16,15.1,1.76,8.37,25.9,-9.14
CN1CC(=O)N(c2cccc(F)c2)CC12CCNC2 (configuration not stated),-5.9,0,3.44,-2.82,-3.03,-4.78,10.7,12.5,-1.08,5.13,1.85
CN(C)c1nc2c(c(N3CCC(O)CC3)n1)CN(CC1CCNC1)CC2 (configuration not stated),-1.69,10.8,-1.59,10.5,0.193,0.476,10.9,2.62,12.2,19.5,-4.09
CC(O)CN1CCN(C(=O)CN(C)c2cnccn2)CC1 (configuration not stated),3.16,5.41,-4.8,6.58,-2.12,-70,16.6,5.3,3.7,4.88,-5.99
C=C(C)COCCNC(=O)C1CCCN1C(C)=O (configuration not stated),-2.72,18.2,-0.215,2.93,7.3,-1.78,5.41,6.11,5.83,21.9,-8.29
CCN(CC)c1ccc(NS(=O)(=O)c2cnn(C)c2)cn1,-1.96,16.4,-5.27,6.69,8.33,-6.39,8.48,0.142,6.25,13.6,-5.08
COCc1noc(C2(c3ccc(F)cc3)CCOCC2)n1,3.24,8.11,7.86,11.7,-7.72,-3.81,11.4,40.2,0.529,-2.44,-5.88
Cc1oc(C(=O)O)cc1S(=O)(=O)Nc1ccc(Cl)c(F)c1,-4.46,0,1.91,3.7,-5.24,2.85,-2.2,27.1,-2.91,-4.88,-4.31
Cc1ccc2c(ccn2CC(=O)NC[C@@H]2CCCN3CCCC[C@H]23)c1,-5.2,28,-5.58,4.06,5.5,-6.16,16.3,-4.16,4.23,12.8,-11.5
Cc1ccc(CN2CC[C@H]3OCC[C@@H](c4nc(C)no4)[C@H]3C2)cc1,-4.22,5.41,2.69,-2.48,7.14,-4.14,15.3,-21.7,0,10.3,0.212
Cc1cccnc1NC(=O)CC1(Cn2cnnn2)CCCCC1,-5.51,21.1,-0.535,3.53,1.66,1.18,9.11,-4.12,3.19,13,-13.8
CCN1CCN(c2ccc(F)cc2C(C)NCc2ccncc2)CC1 (configuration not stated),-5.73,0,-10.3,-1.77,-2.25,-3.72,9.7,6.08,3.23,6.17,-0.559
CN(Cc1nnc(C2CC2)n1C)C1CCN(Cc2ccon2)C1 (configuration not stated),-1.9,21.6,-11.6,-5.53,-2.17,-10,12.6,7.46,5.42,11.1,-7.81
COC(=O)Cn1cccc(S(=O)(=O)N2CCC(C)CC2)c1=O,-2.33,20,-5.59,-8.73,2.75,92.1,14.8,15.8,2.12,10.3,-10.4
O=C([C@H]1COC[C@H]2CN(Cc3ccco3)C[C@H]21)N1CCCO1,-7.92,18.7,-1.75,0.139,4.63,-47.9,4.62,-0.652,6.25,15,-6.91
CCOC(=O)C1CCCN(c2ccc(-c3nc(C)no3)cn2)C1 (configuration not stated),-4.99,8,-4.16,19.1,5.36,6.25,0,1.88,3.83,11.1,-6.07
NC(=O)C1(Cc2ccccc2-c2ccccc2)CCCN(CC2CC2)C1 (configuration not stated),-0.127,0,8.02,1.63,3.15,0.233,5.2,-4.55,2.13,3.85,-2.97
